From PubChem BioAssay come the findings set out here.

Broadly, the viability is a read-out of living cells in per cent, often relative to untreated cells.

“And” between values parts separate entries of the source, which are not always exact repeats. Equal entries are not always repeated. The source made the active and inactive calls. Cut-off read from the data, not from the text of the source, unless noted: active = parasite load remaining mostly below about 12% (no sharp cut-off); inactive = mostly above about 10%.

Assay [1] in a line: hESC survival regulators, cell-based (AID 493140; call rule not given here;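 note: cells exposed to compounds for four days before counting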). To be noted: human embryonic stem cell survival screen; stronger effect = higher value.
Assay [2] can be described thus: liver-stage malaria parasite growth inhibition, primary screen, cell-based, HepG2, luciferase luminescence, HepG2 viability (AID 624349).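 Note: 100% = mean of DMSO negative control wells on the same plate.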 To be noted: P. berghei liver stage in HepG2, luciferase luminescence, concentration not given here; parasite load remaining: stronger effect = lower value; viability: measured here: HepG2 viability without parasites.
Assay [3] can be described thus: sensitizers of A549 cells to miR-34 induction, primary screen, imaging, A549 dox-inducible miR-34, nuclei and caspase counts (AID 1347080;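 active = compounds whose cell count with miR-34 switched on is under 0.7 times the count with it off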). To be noted: A549 miR-34 inducible, Hoechst nuclei count, 48 h.
The nature of assay [4]: survival rescue of mitochondrial mutant cells in low glucose, primary screen, MELAS cybrids, Rieske KO mouse fibroblasts, CellTiter-Glo (AID 1508586;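 active = mean z-score across replicates of 1.96 or higher in either the MELAS or the Rieske mutant cell line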;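 note: z relative to plate mean and SD of compound and empty wells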). (ATP-based viability assays read luminescence as a measure of living cells.)
Where [5] appears, read: stronger effect = lower value, cell number ratio, induced over uninduced.
[6] abbreviates: measured here: relative caspase fold change +Dox/-Dox.
Setting [7] is: measured here: total cells with miR-34 induction, stronger effect = lower value.
Where [8] appears, read: measured here: total cells without miR-34 induction.
Setting [9] is: MELAS cybrid survival, CellTiter-Glo 48 h, stronger effect = higher value.
[10] abbreviates: Rieske KO mouse fibroblast survival, CellTiter-Glo 72 h.

Regarding `O=C1NCCN1c1ncc([N+](=O)[O-])s1`, in assay [1], the survival was 3.92 (inactive). Besides, the parasite load remaining in assay [2] is 95% (inactive) and 83.2% (inactive). For the same compound, in assay [2], the viability is 122% and 79.5%. Moreover, the fold change in assay [3] (setting [5]) was 0.899 (inactive); in assay [3] (setting [6]), 1.68. Besides, the cell count in assay [3] (setting [7]) is 8920; in assay [3] (setting [8]) it was 9920. The z-score in assay [4] (setting [9]) was 0.58 (inactive); in assay [4] (setting [10]), -0.169.

With `Cc1c(Cl)cccc1Nc1ncccc1C(=O)O`, the parasite load remaining in assay [2] was 71.2% (inactive). The viability in assay [2] stood at 70.4%. Further, the fold change in assay [3] (setting [5]) is 0.943 (inactive); in assay [3] (setting [6]), 0.763. Further, the cell count is 9020 in assay [3] (setting [7]) and 9560 in assay [3] (setting [8]). The z-score in assay [4] (setting [9]) was 0.72 (inactive); in assay [4] (setting [10]), 0.0323.

In the case of `C[C@@H]1C[C@H]2[C@@H]3C[C@H](F)C4=CC(=O)C=C[C@]4(C)[C@@]3(Cl)[C@@H](O)C[C@]2(C)[C@H]1C(=O)COC(=O)C(C)(C)C`, the survival in assay [1] is 4.25 (inactive). Further, the parasite load remaining in assay [2] is 85.6% (inactive). In addition, in assay [2], the viability came to 86.4%. The fold change was 0.917 (inactive) in assay [3] (setting [5]) and 0.704 in assay [3] (setting [6]). Also, the cell count in assay [3] (setting [7]) came out at 6960; in assay [3] (setting [8]) it was 7580. Also, the figures for the z-score in assay [4] (setting [9]) and in assay [4] (setting [10]) were -0.991 (inactive) and -0.15, respectively.

Take `O=C1Cc2c([nH]c3ccc(Br)cc23)-c2ncccc2N1`: the parasite load remaining in assay [2] is 39% (inactive). Further, in assay [2], the viability worked out at 165%. For the same compound, the fold change in assay [3] (setting [5]) was 0.879 (inactive); in assay [3] (setting [6]), 0.672. For the same compound, the cell count in assay [3] (setting [7]) stood at 2970; in assay [3] (setting [8]), 3380. In addition, the z-score was 1.05 (inactive) in assay [4] (setting [9]) and -2.27 in assay [4] (setting [10]).

Take `CN/C(=C/[N+](=O)[O-])NCCSCc1csc(CN(C)C)n1`: in assay [2], the parasite load remaining is 74.7% (inactive). Besides, in assay [2], the viability is 97.8%. Also, the fold change in assay [3] (setting [5]) is 0.889 (inactive); in assay [3] (setting [6]) it was 0.967. For the same compound, the cell count in assay [3] (setting [7]) amounted to 9080; in assay [3] (setting [8]) it was 10200. Also, the z-score in assay [4] (setting [9]) is 0.561 (inactive); in assay [4] (setting [10]), -0.45.

Take `CC(=O)O[C@H]1C[C@@]2(C)[C@@H](C[C@@H](O)[C@H]3[C@@]4(C)CC[C@@H](O)[C@@H](C)C4CC[C@@]32C)/C1=C(\CCC=C(C)C)C(=O)O` (some centres undefined): the parasite load remaining in assay [2] was 147% (inactive). For the same compound, the viability in assay [2] was found to be 140%. Moreover, the fold change in assay [3] (setting [5]) was 0.911 (inactive); in assay [3] (setting [6]), 1.1. The cell count in assay [3] (setting [7]) was found to be 8570; in assay [3] (setting [8]), 9410. For the same compound, the z-score is -3.27 (inactive) in assay [4] (setting [9]) and -2.48 in assay [4] (setting [10]).

`O=C(O)C=Cc1ccc(O)c(O)c1`: the survival in assay [1] is 7.75 (inactive). In addition, the parasite load remaining in assay [2] is 59.8% (inactive). In assay [2], the viability is 95.6%. The fold change in assay [3] (setting [5]) is 0.886 (inactive) and 0.85 (inactive); in assay [3] (setting [6]), 1.16 and 0.929. Moreover, the cell count in assay [3] (setting [7]) was 9150 and 8100; in assay [3] (setting [8]), 10300 and 9530. For the same compound, the z-score in assay [4] (setting [9]) is -0.35 (inactive); in assay [4] (setting [10]), 0.227.

With `CC(C)(C)NCC(O)COc1ccccc1C1CCCC1` (centres undefined), in assay [1], the survival is 4.5 (inactive). In addition, in assay [2], the parasite load remaining was 64.8% (inactive). Further, the viability in assay [2] turned out to be 78.7%. Besides, the fold change was 0.898 (inactive) in assay [3] (setting [5]) and 0.683 in assay [3] (setting [6]). Besides, the cell count turned out to be 7970 in assay [3] (setting [7]) and 8880 in assay [3] (setting [8]). Also, the z-score in assay [4] (setting [9]) was -0.603 (inactive); in assay [4] (setting [10]), -0.983.

Regarding `COc1ccc2cc([C@@H](C)C(=O)O)ccc2c1`, the survival in assay [1] is 10.1 (inactive). Further, in assay [2], the parasite load remaining is 124% (inactive) and 104% (inactive). Besides, the viability in assay [2] was 101% and 92.4%. Besides, the results for the fold change in assay [3] (setting [5]) and in assay [3] (setting [6]) were 0.747 (inactive) and 1.43, respectively. For the same compound, the cell count was 6320 in assay [3] (setting [7]) and 8450 in assay [3] (setting [8]). For the same compound, the z-score is -0.0303 (inactive) in assay [4] (setting [9]) and -0.487 in assay [4] (setting [10]).

Consider `CC1(C)S[C@@H]2[C@H](NC(=O)C(C(=O)O)c3ccsc3)C(=O)N2[C@H]1C(=O)O` (some centres undefined), for which, in assay [2], the parasite load remaining was 73.9% (inactive). In addition, in assay [2], the viability worked out at 69.2%. For the same compound, the fold change is 0.946 (inactive) in assay [3] (setting [5]) and 0.678 in assay [3] (setting [6]). The cell count in assay [3] (setting [7]) was found to be 9480; in assay [3] (setting [8]), 10000. In addition, the z-score in assay [4] (setting [9]) is 0.609 (inactive); in assay [4] (setting [10]), 0.365.

As to `CC1CS(=O)(=O)CCN1N=Cc1ccc([N+](=O)[O-])o1` (centres undefined), in assay [1], the survival is 3.75 (inactive). In assay [2], the parasite load remaining is 67.6% (inactive). Besides, in assay [2], the viability stood at 75.5%. In addition, the fold change in assay [3] (setting [5]) is 0.925 (inactive); in assay [3] (setting [6]), 0.621. The cell count in assay [3] (setting [7]) came to 8950; in assay [3] (setting [8]), 9680. The z-score in assay [4] (setting [9]) is -0.298 (inactive); in assay [4] (setting [10]), -0.374.

For `CN[C@H](CC(C)C)C(=O)N[C@H]1C(=O)N[C@@H](CC(N)=O)C(=O)N[C@H]2C(=O)N[C@H]3C(=O)N[C@H](C(=O)N[C@H](C(=O)O)c4cc(O)cc(O)c4-c4cc3ccc4O)[C@H](O)c3ccc(c(Cl)c3)Oc3cc2cc(c3O[C@@H]2OC(CO)[C@@H](O)[C@H](O)[C@H]2O[C@H]2C[C@](C)(N)[C@H](O)[C@H](C)O2)Oc2ccc(cc2Cl)[C@H]1O` (some centres undefined), in assay [2], the parasite load remaining is 59.3% (inactive). In addition, in assay [2], the viability was 113%. Moreover, the fold change in assay [3] (setting [5]) is 0.843 (inactive); in assay [3] (setting [6]) it was 1.57. The cell count is 8980 in assay [3] (setting [7]) and 10700 in assay [3] (setting [8]). For the same compound, the results for the z-score in assay [4] (setting [9]) and in assay [4] (setting [10]) were -0.371 (inactive) and -0.181, respectively.

Turning to `C=C(NC(=O)C(=C)NC(=O)c1csc(C2=N[C@H]3c4csc(n4)[C@H]4NC(=O)c5csc(n5)[C@H]([C@@](C)(O)[C@@H](C)O)NC(=O)[C@H]5CSC(=N5)/C(=C\C)NC(=O)[C@H]([C@@H](C)O)NC(=O)c5csc(n5)[C@]3(CC2)NC(=O)[C@H](C)NC(=O)C(=C)NC(=O)[C@H](C)NC(=O)[C@H](C(C)CC)N[C@@H]2C=Cc3c([C@H](C)O)cc(nc3[C@H]2O)C(=O)O[C@@H]4C)n1)C(N)=O` (some centres undefined), the parasite load remaining in assay [2] was 8.38% (inactive). Moreover, the viability in assay [2] was determined as 102%. Besides, the results for the fold change in assay [3] (setting [5]) and in assay [3] (setting [6]) were 0.85 (inactive) and 1.56, respectively. In addition, the cell count in assay [3] (setting [7]) worked out at 7430; in assay [3] (setting [8]) it was 8740. Also, the figures for the z-score in assay [4] (setting [9]) and in assay [4] (setting [10]) were 5.43 (active) and 3.6, respectively.

Consider `OC(CCN1CCCCC1)(c1ccccc1)C1C[C@@H]2C=C[C@H]1C2` (some centres undefined), for which, in assay [2], the parasite load remaining is 24.7% (inactive). Besides, in assay [2], the viability was 105%. In addition, the fold change is 0.888 (inactive) in assay [3] (setting [5]) and 1.45 in assay [3] (setting [6]). In addition, the cell count in assay [3] (setting [7]) was 8210; in assay [3] (setting [8]), 9240. The z-score in assay [4] (setting [9]) is -0.0819 (inactive); in assay [4] (setting [10]), -0.0447.

For `CN[C@H]1[C@@H](O)[C@H](O[C@H]2[C@@H](O)[C@@H](OC3OC(CN)=CCC3N)[C@H](N)C[C@@H]2N)OC[C@@]1(C)O` (some centres undefined), the parasite load remaining in assay [2] is 95.5% (inactive). Further, the viability in assay [2] stood at 113%. The results for the fold change in assay [3] (setting [5]) and in assay [3] (setting [6]) were 0.885 (inactive) and 1.15, respectively. Moreover, the cell count in assay [3] (setting [7]) was 9450; in assay [3] (setting [8]) it was 10700. In addition, the values for the z-score in assay [4] (setting [9]) and in assay [4] (setting [10]) were 0.354 (inactive) and 0.0602, respectively.

Consider `CN[C@@H]1[C@H](O[C@H]2[C@H](O[C@@H]3[C@@H](O)[C@H](O)[C@@H](N=C(N)N)[C@H](O)[C@H]3N=C(N)N)O[C@@H](C)[C@]2(O)CO)O[C@@H](CO)[C@H](O)[C@H]1O`, for which the survival in assay [1] is 13.1 (inactive). Further, the parasite load remaining in assay [2] is 58.9% (inactive) and 103% (inactive). Further, in assay [2], the viability is 51% and 87.7%. Further, the results for the fold change in assay [3] (setting [5]) and in assay [3] (setting [6]) were 0.925 (inactive) and 1.1, respectively. For the same compound, the cell count is 9160 in assay [3] (setting [7]) and 9910 in assay [3] (setting [8]). For the same compound, the z-score was -0.905 (inactive) in assay [4] (setting [9]) and -0.0139 in assay [4] (setting [10]).

With `O=C(O)C(O)C(O)C(O)C(O)C(=O)O` (centres undefined) (tested in a mixture with another compound), in assay [1], the survival is 5.33 (inactive). Further, in assay [2], the parasite load remaining is 114% (inactive). In addition, the viability in assay [2] was found to be 71.7%. Besides, the fold change was 0.895 (inactive) in assay [3] (setting [5]) and 0.792 in assay [3] (setting [6]). Besides, the cell count stood at 8860 in assay [3] (setting [7]) and 9910 in assay [3] (setting [8]). For the same compound, the z-score in assay [4] (setting [9]) was -1.4 (inactive); in assay [4] (setting [10]), -0.918.
